Measurements taken from PubChem BioAssay (NCI).
Several values for one entry are separate records, joined by “and”; a condition that tells them apart may be missing. Equal values may be shown once. Compounds without any hit were thinned out: in the full panel of roughly 79,000, 15% have a hit. Some structures have more than one record in an assay (separate samples or runs), and their calls can disagree. Activity calls are given as the source filed them. Cut-off read from the data, not from the text of the source: active = growth inhibition above about 70%; inactive = the rest.

How the values were obtained:
[1] = NCI Yeast Anticancer Drug Screen. Data for the rad50 strain (AID 155);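 note: 0% = growth of vehicle-only cultures of the same strain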; conditions: S. cerevisiae rad50 strain growth inhibition; at 50.0 µM; stronger effect = higher value
Method in brief: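 Genetically altered yeast (DNA repair pathway); compound treatment; growth inhibition vs vehicle ctrl.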

[2] = NCI Yeast Anticancer Drug Screen. Data for the mec2-1 strain (AID 157); conditions: S. cerevisiae mec2-1 strain, at 50.0 µM, stronger effect = higher value
Method in brief: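 Each compound was tested on mec2-1 yeast, a strain altered in DNA damage repair or cell cycle control. Growth inhibition is reported relative to vehicle.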

[3] = NCI Yeast Anticancer Drug Screen. Data for the sgs1 mgt1 strain (AID 161);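 note: 0% = growth of cultures given vehicle only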; conditions: S. cerevisiae sgs1 mgt1 strain, at 50.0 µM, stronger effect = higher value
Method in brief: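 Genetically altered yeast, compound exposure, growth inhibition relative to vehicle.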

[4] = NCI Yeast Anticancer Drug Screen. Data for the cln2 rad14 strain (AID 165);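 note: 0% = growth equal to vehicle treated cultures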; conditions: S. cerevisiae cln2 rad14 strain, at 50.0 µM, stronger effect = higher value
Method in brief: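 Test compounds were added to cln2 rad14 yeast cultures; inhibition of growth was then determined by comparison with vehicle treatment.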

[5] = NCI Yeast Anticancer Drug Screen. Data for the bub3 strain (AID 167); conditions: S. cerevisiae bub3 mutant strain, at 50.0 µM, stronger effect = higher value
Method in brief: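 Yeast carrying a defined mutation is treated with each compound, and growth is compared with that of vehicle-exposed cells to give inhibition.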

[6] = NCI Yeast Anticancer Drug Screen. Data for the mlh1 rad18 strain (AID 175); conditions: S. cerevisiae mlh1 rad18 strain growth inhibition; at 50.0 µM; stronger effect = higher value
Method in brief: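 Inhibition values reflect reduced growth of mutant yeast versus vehicle-treated controls following compound exposure; the mutations affect DNA damage repair.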

Measured: growth inhibition

NCCC(=O)c1ccccc1
inactive: [1] -8.25% and 0.05% | [2] -4.2% and 6.2% | [3] -14.6% and -1.4% | [4] -17.4% and 7.65% | [5] -19.5% and 7.95% | [6] -2.7% and 25.3%

N#CC(Cc1ccccc1)c1ccccc1 (stereo unspecified)
inactive: [1] -65.7% and 17.2% | [2] -12.5% and 11.1% | [3] -18.1% and 29.8% | [4] -24.8% and 1.75% | [5] 0.45% and -5% | [6] 3.45% and 6.45%

CN(C)C(c1ccccc1)C1COC2Cc3ccccc3C1O2 (stereo unspecified)
inactive: [1] -8.1% and -3.3% | [2] -4.55% and -11.4% | [3] 10.3% and -2.85% | [4] 2.05% and 6.35% | [5] -27.2% and -19.2% | [6] -6.6% and -23.6%

COc1ccc(/C=C\c2cc(OC)c(OC)c(OC)c2)cc1OC(=O)C(N)CCC(=O)O (stereo unspecified)
inactive: [1] -5.3% and 8.35% | [2] -18.3% and -10.8% | [3] -0.6% and -3.85% | [4] 21.9% and 6.7% | [5] -19.6% and 34%
79.2% (active) and 3.3% (inactive): [6]

COc1cc(C=O)ccc1O
inactive: [1] 0.2% and 12.1% | [2] -0.35% and 2.65% | [3] -5.95% and 15.9% | [4] 4.45% and 6.3% | [5] -1.9% and 13.4% | [6] 7.75% and 14.2%

C/C=C(\C)C(=O)O
inactive: [1] 17.6% and -9.95% | [2] 9.3% and -5.05% | [3] -4.9% and -41.8% | [4] 13.2% and 2.25% | [5] 11.4% and -42.2% | [6] 25% and 9.75%

CC1(C)CC(=O)CC(=O)C1
inactive: [1] 25.2% and 10.2% | [2] 12.8% and 3.15% | [3] -9.3% and 4.6% | [4] 18.8% and 0.85% | [5] 2.55% and 6.75% | [6] 18.6% and 6.8%

NCCCNCCCCNCCCN
inactive: [1] 14.1% and -12.6% | [2] 30.6% and -27.4% | [3] 14.2% and -14.9% | [4] 8.5% and -10.2% | [5] 28% and -15.6% | [6] 19.6% and 3%

O=C(O)CCC(=O)c1ccc2ccccc2c1
inactive: [1] 60% and 8.8% | [2] 21.6% and 6.95% | [3] 44.8% and -5.7% | [4] 11.2% and -14.1% | [5] 9.15% and -23.1% | [6] 44.2% and 40.7%

CN(C)CC1CCCCC(CN(C)C)C1=O (stereo unspecified)
inactive: [1] -23.1% and -15.7% | [2] -5.8% and 2.95% | [3] -14.8% and -8.7% | [4] 4.4% and -52.7% | [5] -11.8% and 7.95% | [6] -13.6% and -8.7%

Nc1cc(S(=O)(=O)O)ccc1Cl
inactive: [1] 2.8% and 1% | [2] -15.7% and -2.75% | [3] 11.2% and -20.6% | [4] 10.1% and -43.9% | [5] 6.95% and 14.1% | [6] 3.95% and -13.1%

C=CCOC(=O)C(C)OC(=O)C(C)O (stereo unspecified)
inactive: [1] 35.3% and 15.3% | [2] 11.8% and 10.6% | [3] 13.6% and -3.75% | [4] 11.6% and -4% | [5] 6.85% and -0.4% | [6] 9.85% and 1.9%

O=C(O)CC(NC(=O)OCc1ccccc1)C(=O)O (stereo unspecified)
inactive: [1] -30.5% and -21.3% | [2] -16.4% and 9.65% | [3] -6.2% and 0.8% | [4] 16.5% and -33.6% | [5] 1.55% and 4.65% | [6] -8.75% and -16.1%

CC(=O)Nc1cccc2c1C(=O)OC2=O
inactive: [1] 8.65% and 1.9% | [2] -3.9% and -0.15% | [3] 5.05% and -16.7% | [4] -6.3% and -20.6% | [5] -1.9% and -0.8% | [6] -8.1% and -4.7%

COC(=O)/C(Cc1cccc(OC(C)=O)c1C(=O)OC)=N/O
inactive: [1] -8.8% and 2.95% | [2] 16.2% and 12.4% | [3] 9.25% and -3.7% | [4] -10.5% and -99.8% | [5] -8.75% and 12.7% | [6] -13.2% and 3.55%

NC(C(=O)O)C(CC(=O)O)C(=O)O (stereo unspecified)
inactive: [1] 1.8% and 9.2% | [2] -2.1% and 11.2% | [3] -1.95% and -2.75% | [4] -57% and -40% | [5] -10.9% and -0.05% | [6] 16.4% and 9.75%

Cn1cc(NC(=O)c2cc(NC(=O)c3cc(NC=O)cn3C)cn2C)cc1C(=O)NCCC(=N)N
6.75% (inactive) and 91.5% (active): [2]
22.9% (inactive) and 88.5% (active): [4]
5.1% (inactive) and 89.8% (active): [1]
-2.2% (inactive) and 91.7% (active): [3]
12.9% (inactive) and 90% (active): [6]
-1.75% (inactive) and 91.3% (active): [5]

CC(C)(O)C(I)C[n+]1ccccc1 (stereo unspecified)
inactive: [1] 38.5% and -7.55% | [2] 41.6% and -2.95% | [3] 50.5% and -28.9% | [4] 4.9% and -6.9% | [5] 39.9% and 0.85% | [6] 46.9% and -7.3%

O=C(CCl)OCCC1CCCCC1
inactive: [1] 9.3% and -7.6% | [2] -16.7% and -17.1% | [3] 5.15% and -10.8% | [4] -8.7% and -29.4% | [5] 5.6% and 6.1% | [6] 1.4% and -16.4%

CCCSc1nc(COC(=O)NC)c(COC(=O)NC)n1C
inactive: [1] -5.1% and -10% | [2] -25.1% and 2% | [3] -5.8% and -9.1% | [4] -12% and 2.95% | [5] -5.1% and -2% | [6] -20.4% and 4.85%

COc1cc(C)c2c(ccc3ccccc32)n1
inactive: [1] 24.6% and 23.9% | [2] 19.5% and 24.4% | [3] 16.5% and 11.2% | [4] -9.35% and 21.9% | [5] 10.2% and 16.4% | [6] 61.2% and 18.9%
